This note sets out measurements from PubChem BioAssay.

Activity calls are given as the source filed them. Cut-off read from the data, not from the text of the source: active = fold change permeability below about 0.7 or above about 1.3; inactive = in between.

This assay can be described thus: compounds altering in vitro BBB leakiness – cell-based, FITC-avidin fluorescence, HTS, primary screen (AID 1963498). Note: test concentration not given here. Conditions: brain endothelial barrier, actives lie on both sides.
As to `CC(=O)/C=C1\C(=O)N(C)c2ccccc21`, the fold change permeability was 1.2 (inactive).

With `Cn1c(=O)c2[nH]c(C3CCCC3)nc2n(C)c1=O`, the fold change permeability was 1.3 (active).

As to `C[C@@H](c1nc(-c2ccc(C#N)cc2)cs1)[C@](O)(Cn1cncn1)c1cc(F)ccc1F`, the fold change permeability is 1.2 (inactive).

Turning to `Cc1ccccc1C(OCCN(C)C)c1ccccc1` (centres undefined), the fold change permeability was 1 (inactive).

Turning to `CCn1c(=O)[nH]c2cc(Cl)c(Cl)cc21`, the fold change permeability is 0.7 (active).

Consider `COc1cc(CNC(=O)CCCCCCC(C)C)ccc1O`, for which the fold change permeability is 0.7 (active).

In the case of `O=C1NC(=O)C(c2ccccc2[N+](=O)[O-])=C1Nc1ccc(O)c(Cl)c1`, the fold change permeability is 1.4 (active).

Turning to `O=C(O)CCc1ccc(-c2ccc(Br)cc2)n1-c1ccccc1C(F)(F)F`, the fold change permeability is 1.2 (inactive).

With `O=C(O)C1CCCNC1` (centres undefined), the fold change permeability is 1.3 (active).

Take `CCN(CC)C(=O)c1ccc(O)c(OC)c1`: the fold change permeability is 0.8 (inactive).

For the molecule `O=NN(CCCl)C(=O)NCCCl`, the fold change permeability is 1 (inactive).

Turning to `CCOC(=O)C1=C[C@@H](OC(CC)CC)[C@H](NC(C)=O)[C@@H](N)C1`, the fold change permeability is 0.8 (inactive).

On to `O=c1cc(-c2ccc([N+](=O)[O-])cc2)nc2c(-c3ccc(Cl)cc3)c(Cc3ccccc3)[nH]n12`, for which the fold change permeability is 1.2 (inactive).

As for `NC(=O)c1cnccn1`, the fold change permeability is 0.9 (inactive).

As to `CCCCC[C@H](CC(=O)NO)C(=O)N[C@H](C(=O)N1CCC[C@H]1CO)C(C)C`, the fold change permeability is 1.2 (inactive).

With `O=[N+]([O-])c1ccc(CSc2ncnc3c2ncn3[C@@H]2O[C@H](CO)[C@@H](O)[C@H]2O)cc1`, the fold change permeability was 0.8 (inactive).

With `O=C(O)c1cccnc1Nc1cccc(C(F)(F)F)c1`, the fold change permeability is 0.9 (inactive).

In the case of `NC1=NCC2c3ccccc3Cc3ccccc3N12` (centres undefined), the fold change permeability is 0.8 (inactive).

On to `COC(=O)C(N)Cc1ccc(Cl)cc1` (centres undefined), for which the fold change permeability was 1.1 (inactive).

In the case of `C[N+](C)(C)CCO`, the fold change permeability was 1 (inactive).

`CNCCC=C1c2ccccc2CCc2ccccc21`: the fold change permeability was 1 (inactive).

As to `N=c1ccn2c(n1)O[C@H]1[C@H](O)[C@@H](CO)O[C@H]12`, the fold change permeability was 1.1 (inactive).

For the molecule `CN1CC[C@]2(CCN3CCc4c(oc5ccccc45)[C@@H]3C2)N(C)C1=O`, the fold change permeability was 1.1 (inactive).

For the molecule `CCC(=O)Nc1cccc(Oc2nc(Nc3ccc(N4CCN(C)CC4)cc3OC)ncc2Cl)c1`, the fold change permeability was 1.2 (inactive).

In the case of `CN(C)c1nc(N)c(C(=O)N=C(N)N)nc1Cl`, the fold change permeability is 1 (inactive).

Consider `COc1ccc(Oc2c(Cl)cnn(C3c4ccccc4-c4ccccc43)c2=O)cc1`, for which the fold change permeability was 1.4 (active).

Turning to `CN1CCN(c2nc3cc(C(F)(F)F)ccc3n3cccc23)CC1`, the fold change permeability was 1.7 (active).

For `O=C(O)COc1ccc(C(=O)c2cccs2)c(Cl)c1Cl`, the fold change permeability is 1.4 (active).

On to `O=C(OC12CC3CC(CC(C3)C1)C2)c1ccc(NCc2cc(O)ccc2O)cc1`, for which the fold change permeability was 1 (inactive).

As to `CCCCS(=N)(=O)CCC(N)C(=O)O` (centres undefined), the fold change permeability was 1.1 (inactive).

As to `CCCCCCCCCC(=O)N[C@H](CN1CCOCC1)[C@H](O)c1ccccc1`, the fold change permeability is 0.9 (inactive).

On to `CCOC(=O)c1ccc(C#Cc2ccc3c(c2)C(C)(C)CCS3)nc1`, for which the fold change permeability was 2.1 (active).

For the molecule `COc1cc2ncnc(-n3nc(-c4ccccn4)nc3N)c2cc1OC`, the fold change permeability is 2 (active).

For the molecule `N[C@@H](Cc1cnc[nH]1)C(=O)O`, the fold change permeability was 0.9 (inactive).

Take `N#C/C(=C\c1ccc(-c2cc(Cl)ccc2Cl)o1)C(=O)Nc1cccc2ncccc12`: the fold change permeability is 2.1 (active).

Regarding `O=C(Nc1ccc(-n2nc(C(F)(F)F)cc2C(F)(F)F)cc1)c1ccncc1F`, the fold change permeability is 1.2 (inactive).

On to `Cn1c(=O)c2c(nc(/C=C/c3cccc(Cl)c3)n2C)n(C)c1=O`, for which the fold change permeability is 1.6 (active).

On to `CCCCCCCC/C=C\CCCCCCCC(=O)NCCO`, for which the fold change permeability is 1.2 (inactive).

With `N#CC(C#N)=C(N)/C(C#N)=C/c1ccc(O)cc1`, the fold change permeability was 0.7 (active).
